MITF inh: inhibitors of human MITF | O75030 | AlphaScreen MITF homodimerization, bead proximity signal | inhibition, % at 2.6 µM | 0.91% of 650,000 active; in the data active = inhibition above about 50%;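 note: 0% = vehicle wells with protein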
FBW7 act: human FBW7 E3 ligase activation, primary screen. Q969H0. AlphaScreen FBW7–phospho-cyclin E peptide binding, activator screen. normalized activity (activation), % at 26.1 µM. 0.13% of 650,000 active; in the data active = normalized activity above about 1.9%;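 note: purified mutant Fbw7 with reduced substrate affinity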
Target sequence (Q969H0 whole entry, looked up): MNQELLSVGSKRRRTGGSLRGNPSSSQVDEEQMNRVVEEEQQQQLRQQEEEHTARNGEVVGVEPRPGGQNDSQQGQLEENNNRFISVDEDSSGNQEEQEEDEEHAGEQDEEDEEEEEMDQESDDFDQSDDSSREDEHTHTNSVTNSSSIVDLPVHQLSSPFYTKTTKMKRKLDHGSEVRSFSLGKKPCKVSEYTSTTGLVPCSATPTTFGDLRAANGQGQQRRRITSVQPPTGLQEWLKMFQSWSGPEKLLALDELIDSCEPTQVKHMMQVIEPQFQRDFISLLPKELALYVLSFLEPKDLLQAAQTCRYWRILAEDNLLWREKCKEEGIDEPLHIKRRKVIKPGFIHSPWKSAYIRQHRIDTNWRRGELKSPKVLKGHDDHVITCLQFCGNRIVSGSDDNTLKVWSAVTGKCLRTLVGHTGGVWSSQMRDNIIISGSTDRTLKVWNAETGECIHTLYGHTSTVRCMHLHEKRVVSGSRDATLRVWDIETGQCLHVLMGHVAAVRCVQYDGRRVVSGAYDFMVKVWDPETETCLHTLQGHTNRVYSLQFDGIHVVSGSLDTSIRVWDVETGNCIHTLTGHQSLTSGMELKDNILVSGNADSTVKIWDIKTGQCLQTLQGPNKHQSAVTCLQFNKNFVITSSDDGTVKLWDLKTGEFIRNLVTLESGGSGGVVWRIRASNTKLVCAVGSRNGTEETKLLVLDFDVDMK
TEAD-YAP block: TEAD-YAP interaction inhibition | HEK-TIYL cells, TEAD-Gal4/YAP UAS-luciferase luminescence | inhibition, % at 9.12 µM | 1.4% of 640,000 active | AID 1259422; in the data active = inhibition above about 32%;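 note: 0% = median of test compound wells and 100% = reference inhibitor wells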
GPR151 ag: activators of human GPR151 | PathHunter beta-arrestin GPR151 cells, luminescence | 1% of 650,000 active | activation, % at 11.2 µM; in the data active = activation above about 4.9%;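 note: 0% = median of compound wells and 100% = cells with positive control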
Starred values were filed as active, the others as inactive. A selection: hits, their analogues and other compounds. The true share with any hit is near 3.4%.

SMILES	MITF inh	FBW7 act	TEAD-YAP block	GPR151 ag
O=C(CC1C(=O)N(c2ccc(Cl)cc2)C(=S)N1CCc1ccc(Cl)cc1)Nc1ccc(F)cc1 (stereo unspecified)	20.6	2.0*	-11.1	-1.0
O=C(Cn1ncn2nc(-c3cccs3)cc2c1=O)NC1CCCc2ccccc21 (stereo unspecified)	6.3	0.1	2.0	0.9
CCCOc1ccccc1C1C(C#N)=C(N)Oc2n[nH]c(-c3ccc(Cl)cc3Cl)c21 (stereo unspecified)	1.8	0.0	-0.4	-1.0
COc1ccc(C2CC(=O)N(CC(=O)c3ccccc3)c3ccccc3S2)cc1OC (stereo unspecified)	5.5	0.0	75.7*	1.7
C=CCNC(=O)c1noc2c1CC(C(C)(C)C)CC2 (stereo unspecified)	9.7	0.1	-3.3	0.1
COc1ccc(NC(=O)/C=C/C(=O)O)cc1	4.3	-0.1	-7.2	-1.7
NC(=O)c1ccc(-c2nc(NCCc3ccc(O)cc3)c3ncn(C4CCCCC4)c3n2)cc1	-0.5	0.0	43.6*	1.3
CCOc1ccc(NC(=O)C(=O)NCCCN)cc1	-4.0	-0.1	76.3*	-1.4
CCOc1cccc2cc(C(N)=O)c(=Nc3ccc(Cl)cc3Cl)oc12	-2.9	0.2	-3.0	-2.0
COC(=O)c1ccc2c(c1)C(=O)/C(=C/c1ccc(O)cc1)O2	-0.3	0.2	52.0*	2.4
CC1(CC(=O)NNC(=S)Nc2ccccc2)OCCO1	3.5	0.0	-7.5	-0.5
COc1ccccc1C(=O)N/N=C/c1ccc([N+](=O)[O-])s1	-0.3	-0.3	48.6*	-0.9
Cc1c(Cl)sn(-c2ccc(Cl)cc2)c1=O	-2.0	-0.1	40.3*	2.2
O=CN1CCN(Cc2ccc(Cl)cc2)CC1	50.0	0.0	11.7	0.8
CCOc1ccc(S(=O)(=O)Nc2ccc3oc(C)c(C(=O)OCCOC)c3c2)cc1	2.8	0.1	57.3*	-0.8
O=[N+]([O-])c1ccc(-c2nsc3c(N4CCN(Cc5cccnc5)CC4)ncnc23)cc1	13.3	-0.1	-13.6	-0.4
CCSCCS(=O)(=O)CCSCC	-8.0	-0.1	-8.6	-1.1
CCOc1ccc(OCC(=O)Nc2nccs2)cc1	2.9	-0.1	79.4*	-8.5
CN1C(=O)[C@H]2CN(C(=O)c3ccc(Cl)cc3)CCN2C(=O)[C@@H]1CO	15.0	0.0	-0.6	-0.5
Cc1cccc(Cn2c(N3CCN(Cc4ccccc4)CC3)nc3c2c(=O)n(C)c(=O)n3C)c1	7.8	0.1	2.1	-0.1
COc1ccc(-c2ccc(NS(=O)(=O)c3cc(C)cc(C)c3)cc2)nn1	17.3	1.9*	-6.6	0.2
Cc1csc(-c2cnc3ccc(NC4CCOCC4)nn23)c1	0.1	0.2	1.6	1.0
CC(C)c1ccc(/C=N\NC(=O)Cc2cccs2)cc1	11.8	0.1	-52.1	0.7
CCOC(=O)C1(Cc2ccccc2)CCCN(S(=O)(=O)c2ccc(NC(C)=O)cc2)C1 (stereo unspecified)	2.2	0.0	-3.7	2.3
Cc1oc(-c2ccc(Cl)cc2)nc1CSCC(=O)N1CCC2(CC1)OCCO2	-8.6	0.1	38.4*	0.1
SMILES	MITF inh	FBW7 act	TEAD-YAP block	GPR151 ag
COc1cccc(CN2CCN(C(=O)c3cccc(Cl)c3)CC2)c1OC	44.9	-0.3	-5.6	0.0
C=CCNC(=O)C(=O)Nc1cc(C)ccc1C	3.5	-0.1	-8.1	-0.7
NC(=O)c1cc2ccccc2o/c1=N\NC(=O)c1ccccc1Nc1ccccc1	17.4	0.9	9.1	-0.7
C/C(=N\NC(=O)c1ccccn1)c1cccs1	11.5	-0.1	65.2*	-5.9
COc1ccc(/C=N/NC(=O)c2cc([N+](=O)[O-])ccc2O)cc1	-4.6	-0.2	33.1*	-9.1
O=[N+]([O-])c1ccc(Nc2cc(Cl)c3nonc3c2[N+](=O)[O-])cc1	6.8	-0.3	-2.3	-1.1
Cc1ccc(NC(=O)NCc2noc3ccccc23)nc1	4.3	0.0	4.2	-1.5
CC1=C(C(=O)Nc2ccccn2)C(c2ccsc2)C2=C(CC(C)(C)CC2=O)N1 (stereo unspecified)	1.8	-0.1	7.3	1.9
CC(=O)Oc1ccc(C(=O)c2ccc(OC(C)=O)cc2)cc1	16.0	-0.1	3.5	1.3
CC(C)Nc1cc(N2CCOCC2)c2noc3c2c1C(=O)c1ccccc1-3	56.3*	-0.6	21.4	1.3
NC(=S)N/N=C/c1cc([N+](=O)[O-])ccc1O	100.1*	-1.2	-6.1	-1.8
COc1ccc(CN2CCN(Cc3cccc(F)c3)CC2)c(OC)c1OC	47.0	-0.1	6.0	0.6
OC[C@@H]1CCCN1c1ccnc2c(-c3ccccc3F)cnn12	-13.5	-0.2	90.3*	-3.2
Cc1nc(C)n(-c2ccc(Nc3ncc(F)c(-c4cc(C#N)cc(N5CCOCC5)c4)n3)cc2)n1	-3.3	-0.1	4.2	-0.6
COc1ccc(/C=C/C(=O)Nc2scc(-c3ccc(Br)cc3)c2C(=O)O)cc1	-4.3	0.0	62.5*	-0.7
COc1ccc2nc(NC(=O)c3ccccc3)sc2c1	-22.4	0.0	43.5*	-7.3
COc1ccc(CC(=O)OCc2csc(-c3ccccc3)n2)cc1OC	-4.7	0.1	-13.1	0.6
COc1ccc(S(=O)(=O)Oc2ccc(C=C3C(=O)NC(=S)NC3=O)cc2OC)cc1	-6.0	-0.1	53.5*	0.3
COc1ccc(O)c(C(=O)CC(=O)c2ccc(F)cc2)c1	7.8	0.3	51.5*	-8.1
COCCNc1cc(-c2ccccn2)nc(-c2ccccc2)n1	1.1	-0.1	17.3	-0.6
O=C(Nc1cccc(Cl)c1)C1CCCN1c1nnc(N2CCCC2=O)s1 (stereo unspecified)	-7.0	-0.2	0.2	-0.1
CN(C)c1ccc(/C=C/c2cc[n+](C)cc2)cc1	-6.9	-0.2	43.8*	1.6
O=C(Nc1nc2ccccc2s1)c1ccc(C(=O)c2ccccc2)o1	-11.0	0.0	35.6*	-1.5
O=C(O)c1cc(N=Cc2c(O)n(Cc3ccco3)c(=O)[nH]c2=O)ccc1Cl	76.2*	-0.2	5.1	-0.4
O=C(c1cccc(F)c1)N1CCOC(c2ccccc2)C1 (stereo unspecified)	12.9	0.7	-6.5	-1.0
SMILES	MITF inh	FBW7 act	TEAD-YAP block	GPR151 ag
Nc1ncnc2c1ncn2[C@@H]1O[C@H](CO)[C@@H](O)[C@H]1O	-6.7	-0.2	-9.2	1.4
CC1(C)Cc2nc3sc4c(SCC(=O)O)ncnc4c3cc2CO1	4.0	0.1	47.0*	-0.9
O=C(CN1CCN(S(=O)(=O)c2ccc(Cl)cc2)CC1)c1ccc(O)c(O)c1	82.3*	0.0	-3.4	-0.7
CC(=O)N1CCc2c(sc(NC(=O)Cc3cccc4ccccc34)c2C#N)C1	-3.4	-0.1	54.0*	-0.3
O=C(Nc1cccc2ncccc12)c1ccc(N2CCCCC2)c([N+](=O)[O-])c1	-11.9	0.0	32.2*	0.9
COC(=O)c1c(C)oc2c1cc(NS(=O)(=O)c1ccc(Br)cc1)c1ccccc12	5.9	-0.1	4.5	0.4
COc1ccccc1NC(=O)Cn1c(=O)n(CCCCC(=O)NC(C)C)c(=O)c2ccccc21	13.9	0.6	14.9	0.3
COC(=O)c1c(C(=O)c2ccc(F)cc2)[nH]c2ccccc12	0.3	0.0	50.2*	0.2
O=C(CCCCC(=O)N/N=C/c1ccccc1O)N/N=C/c1ccccc1O	7.1	-0.6	40.0*	0.9
OCC#CCSc1ncnn1-c1ccccc1	11.7	7.2*	0.2	1.1
O=C(CSc1nc2ccsc2c(=O)n1-c1cccc(Cl)c1Cl)NCCc1ccccc1	-7.3	0.7	-12.3	-1.2
CCOc1ccc(-c2cc(C(=O)N/N=C(\C)c3cccc(OC)c3)[nH]n2)cc1	-1.5	-0.1	52.0*	-1.4
COc1cc(OC)cc(C(=O)Nc2ccc(N3CCN(C(=O)C(C)C)CC3)cc2)c1	-1.8	-0.4	47.4*	-1.1
Cc1ccc(C(=O)Nc2ccc(Cl)cc2F)o1	-6.2	-0.1	-59.5	-2.5
